# Reference: PubChem BioAssay (NCATS)
# Results filed as inconclusive are left out. A call without a number means that no potency is given here. Active and inactive are the calls of the source. The call rests on the fitted dose curve; in most records, active means well fitted inhibition curve with a large enough effect; inconclusive means small, poorly fitted or top-dose-only effect; inactive means flat fitted curve, though single readings scatter. Where a SMILES comes first, the peptide text is derived from it. [ ]: non-standard residue; d: D form. pGlu = O=C1CC[C@@H](C(=O)O)N1; Thz = O=C(O)[C@@H]1CSCN1
# Tested on: MCC-13
# Experiment: qHTS assay to identify novel small-molecules to repurpose for Merkel cell carcinoma treatment (AID 1296009); further: nearly all actives have a fitted effect of over 60% in size
# Details: MCC and control cell lines, CellTiter-Glo viability, 72 h; series mostly up to 46 µM
# Method in brief: (§1)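 After compound transfer in DMSO, plates were kept 72 hr at 37 degree celsius. Luminescent ATP signal from CellTiter-Glo served as viability measure, normalized against DMSO and no-cell controls.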
# Potency means the concentration at half of the fitted maximal effect.
Structure (SMILES),Potency,"activity change, negative = cytotoxicity"
C/C(=N\O)c1ccc(OCC(=O)N2CCCCC2)cc1,inactive,
CNC(=O)c1c(I)c(NC(=O)CCCCC(=O)Nc2c(I)c(C(=O)O)c(I)c(C(=O)NC)c2I)c(I)c(C(=O)O)c1I,inactive,
Cc1ccc(O)c(-n2nc3ccccc3n2)c1,inactive,
O=C(O)c1ccccc1Nc1cccc(C(F)(F)F)c1,inactive,
CCCOC(=O)c1ccc(O)cc1,inactive,
O=C(OCc1ccccc1)c1ccccc1,inactive,
CCCCCCCCCCCCOCCO,inactive,
O=C(O)Cc1cccc(-c2cc(CCCCCCc3ccc(O[C@H]4O[C@H](CO)[C@@H](O)[C@H](O)[C@@H]4O)c(-c4cccc(CC(=O)O)c4)c3)ccc2O[C@H]2O[C@H](CO)[C@@H](O)[C@H](O)[C@@H]2O)c1,,9.04% [at 0.597 µM] (inactive)
Cc1c(C(=O)O)c(O)cc2c1C(=O)c1c(O)c([C@@H]3O[C@H](CO)[C@@H](O)[C@H](O)[C@H]3O)c(O)c(O)c1C2=O,inactive,
Nc1nc2ccc([N+](=O)[O-])cc2s1,inactive,
O=c1[nH]c2ccccc2n1CCCN1CCN(C(c2ccccc2)c2ccccc2)CC1,inactive,
Nc1ccc([N+](=O)[O-])cc1O,inactive,
O=C(CCN1CCN(CCO)CC1)N1c2ccccc2Sc2ccc(C(F)(F)F)cc21,inactive,
CCC1C(=O)OCC1Cc1cncn1C (centres undefined),inactive,
CN(C)c1ccc(C(=C2C=CC(=[N+](C)C)C=C2)c2ccccc2)cc1,37.6 nM (active),
O=C(/C=C/c1ccccc1)NCCO,inactive,
O=C(O)/C=C\C(=O)O,inactive,

# Tested on: MKL-1
# Experiment: as above
# Details: MCC and control cell lines, CellTiter-Glo viability, 72 h; series mostly up to 46 µM
# Method in brief: as §1
Structure (SMILES),Potency,"activity change, negative = cytotoxicity"
C/C(=N\O)c1ccc(OCC(=O)N2CCCCC2)cc1,inactive,
CNC(=O)c1c(I)c(NC(=O)CCCCC(=O)Nc2c(I)c(C(=O)O)c(I)c(C(=O)NC)c2I)c(I)c(C(=O)O)c1I,inactive,
COC(=O)C1=C(C)NC(C)=C(C(=O)OCC(C)C)C1c1ccccc1[N+](=O)[O-] (centres undefined),21100 nM (active),
Cc1ccc(O)c(-n2nc3ccccc3n2)c1,inactive,
O=C(O)c1ccccc1Nc1cccc(C(F)(F)F)c1,inactive,
CCCOC(=O)c1ccc(O)cc1,inactive,
O=C(OCc1ccccc1)c1ccccc1,inactive,
CCCCCCCCCCCCOCCO,inactive,
O=C(O)Cc1cccc(-c2cc(CCCCCCc3ccc(O[C@H]4O[C@H](CO)[C@@H](O)[C@H](O)[C@@H]4O)c(-c4cccc(CC(=O)O)c4)c3)ccc2O[C@H]2O[C@H](CO)[C@@H](O)[C@H](O)[C@@H]2O)c1,,6.03% [at 0.597 µM] (inactive)
Cc1c(C(=O)O)c(O)cc2c1C(=O)c1c(O)c([C@@H]3O[C@H](CO)[C@@H](O)[C@H](O)[C@H]3O)c(O)c(O)c1C2=O,inactive,
Nc1nc2ccc([N+](=O)[O-])cc2s1,inactive,
O=C(CCN1CCN(CCO)CC1)N1c2ccccc2Sc2ccc(C(F)(F)F)cc21,inactive,
CCC1C(=O)OCC1Cc1cncn1C (centres undefined),inactive,
CN(C)c1ccc(C(=C2C=CC(=[N+](C)C)C=C2)c2ccccc2)cc1,37.6 nM (active),
O=C(/C=C/c1ccccc1)NCCO,inactive,
O=C(O)/C=C\C(=O)O,inactive,

# Tested on: MKL-2
# Experiment: as above
# Details: MCC and control cell lines, CellTiter-Glo viability, 72 h; series mostly up to 46 µM
# Method in brief: as §1
Structure (SMILES),Potency,"activity change, negative = cytotoxicity"
C/C(=N\O)c1ccc(OCC(=O)N2CCCCC2)cc1,inactive,
CNC(=O)c1c(I)c(NC(=O)CCCCC(=O)Nc2c(I)c(C(=O)O)c(I)c(C(=O)NC)c2I)c(I)c(C(=O)O)c1I,inactive,
COC(=O)C1=C(C)NC(C)=C(C(=O)OCC(C)C)C1c1ccccc1[N+](=O)[O-] (centres undefined),5960 nM (active),
Cc1ccc(O)c(-n2nc3ccccc3n2)c1,inactive,
O=C(O)c1ccccc1Nc1cccc(C(F)(F)F)c1,inactive,
CCCOC(=O)c1ccc(O)cc1,inactive,
O=C(OCc1ccccc1)c1ccccc1,inactive,
CCCCCCCCCCCCOCCO,inactive,
O=C(O)Cc1cccc(-c2cc(CCCCCCc3ccc(O[C@H]4O[C@H](CO)[C@@H](O)[C@H](O)[C@@H]4O)c(-c4cccc(CC(=O)O)c4)c3)ccc2O[C@H]2O[C@H](CO)[C@@H](O)[C@H](O)[C@@H]2O)c1,,5.84% [at 0.597 µM] (inactive)
Cc1c(C(=O)O)c(O)cc2c1C(=O)c1c(O)c([C@@H]3O[C@H](CO)[C@@H](O)[C@H](O)[C@H]3O)c(O)c(O)c1C2=O,inactive,
Nc1nc2ccc([N+](=O)[O-])cc2s1,inactive,
O=C(CCN1CCN(CCO)CC1)N1c2ccccc2Sc2ccc(C(F)(F)F)cc21,inactive,
CCC1C(=O)OCC1Cc1cncn1C (centres undefined),inactive,
CN(C)c1ccc(C(=C2C=CC(=[N+](C)C)C=C2)c2ccccc2)cc1,13.3 nM (active),
O=C(/C=C/c1ccccc1)NCCO,inactive,
O=C(O)/C=C\C(=O)O,inactive,

# Tested on: NIH3T3
# Experiment: as above
# Details: MCC and control cell lines, CellTiter-Glo viability, 72 h; at 44.8 µM (top of the series) unless noted
# Method in brief: as §1
row,Structure (SMILES),outcome
1,CN(CCCOc1ccc(Cc2ccccc2)cc1)CCC(=O)O,inactive
2,O=[N+]([O-])c1ccc(CNc2nc(NCc3cccc(C(F)(F)F)c3)nc3nc[nH]c23)cc1,inactive
3,CC(=O)O[C@H]1C[C@@]2(C)[C@@H](C[C@@H](O)[C@H]3[C@@]4(C)CC[C@@H](O)[C@@H](C)[C@@H]4CC[C@@]32C)/C1=C(\CCC=C(C)C)C(=O)O,inactive
4,O=C1CN(/N=C/c2ccc([N+](=O)[O-])o2)C(=O)N1,inactive
5,O=C1CC[C@@H](C(=O)N2CSC[C@H]2C(=O)O)N1 ([pGlu]-[Thz]-OH),inactive
